Data from PubChem BioAssay (NCI).
Where “and” joins values, the source holds several entries; their conditions need not be identical. Equal values may be shown once. About 83,000 compounds went through this panel and 20% of them were active in at least one assay; those are over-represented in the sample as a whole.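 Negative percent growth values reflect cell death: -40 means 40% of the cells present at the start died, and -100 means all died.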 Calls of active or inactive are those of the source. The calls were made as follows: active = growth percent below 10; inactive = the rest.

Key:
Test in all cases: NCI-60 one-dose screen, 48 h (100 = growth as untreated, 0 = no growth, -100 = all killed)
Conditions in all cases: 10 µM unless noted
DU-145 prostate = test system: DU-145 prostate
K-562 leukemia = test system: K-562 leukemia
MALME-3M melanoma = test system: MALME-3M melanoma
MDA-MB-231 breast = test system: MDA-MB-231 breast
RXF 393 renal = test system: RXF 393 renal
SF-268 CNS = test system: SF-268 CNS
SF-295 CNS = test system: SF-295 CNS
SF-539 CNS = test system: SF-539 CNS
UACC-257 melanoma = test system: UACC-257 melanoma
M14 melanoma = test system: M14 melanoma

Measured: growth

CSc1nnc(-c2cc3c([nH]c4ccccc43)c(-c3cccc(O)c3)n2)n1-c1ccc(C)cc1
inactive: DU-145 prostate 62.8% | K-562 leukemia 10.2% | MALME-3M melanoma 42% | MDA-MB-231 breast 25.7% | SF-268 CNS 48.7% | SF-295 CNS 15% | SF-539 CNS 32.3% | UACC-257 melanoma 42.5%
active: RXF 393 renal 2.76% | M14 melanoma 6.07%

COC(=O)N/N=C/c1c[n+]([O-])c2ccccc2[n+]1[O-]
inactive: DU-145 prostate 114% | K-562 leukemia 103% | MALME-3M melanoma 108% | MDA-MB-231 breast 110% | RXF 393 renal 125% | SF-268 CNS 106% | SF-295 CNS 93.4% | SF-539 CNS 101% | UACC-257 melanoma 95.1% | M14 melanoma 106%

COc1nc(=O)n(C2C=CC(=O)O2)cc1F (stereo not given)
inactive: DU-145 prostate 81.1% | K-562 leukemia 40.8% | MALME-3M melanoma 45.5% | MDA-MB-231 breast 100% | RXF 393 renal 80.7% | SF-268 CNS 85.7% | SF-295 CNS 98.2% | SF-539 CNS 99.1% | UACC-257 melanoma 88.8% | M14 melanoma 69.9%

CC1=C2[C@@H](CC1)[C@]1(C)O[C@@](C3CC3)(C[C@H]1OC(=O)CO)[C@H]2OC(=O)/C=C/c1ccccc1
inactive: DU-145 prostate 105% | K-562 leukemia 79.4% | MALME-3M melanoma 90.9% | MDA-MB-231 breast 81.2% | RXF 393 renal 38.4% | SF-268 CNS 41% | SF-295 CNS 100% | SF-539 CNS 109% | UACC-257 melanoma 92.1% | M14 melanoma 96.4%

COc1ccc(/C=C(\C#N)c2cc3ccccc3[nH]2)cc1
inactive: DU-145 prostate 31.1% | K-562 leukemia 11.4% | MALME-3M melanoma 52% | MDA-MB-231 breast 51.9% | RXF 393 renal 48% | SF-268 CNS 39.1% | SF-295 CNS 35.7% | SF-539 CNS 21.3% | UACC-257 melanoma 52.2%
active: M14 melanoma 1.53%

CC/C(=C(/c1ccc(O)cc1)c1ccc(OCCN2CCCCCC2)cc1)c1ccc(Cl)cc1
active: K-562 leukemia -21.5%
inactive: DU-145 prostate 82.9% | MALME-3M melanoma 47.5% | MDA-MB-231 breast 88.4% | RXF 393 renal 63.7% | SF-268 CNS 63.4% | SF-295 CNS 87.8% | SF-539 CNS 78.2% | UACC-257 melanoma 87.3% | M14 melanoma 17%

NCCOCCOc1ccccc1
inactive: DU-145 prostate 101% | K-562 leukemia 108% | MALME-3M melanoma 97.8% | MDA-MB-231 breast 114% | RXF 393 renal 124% | SF-268 CNS 97.8% | SF-295 CNS 103% | SF-539 CNS 108% | UACC-257 melanoma 106% | M14 melanoma 102%

C=C1C(=O)O[C@H]2[C@H]1CC/C(COC(=O)NCc1ccc(Cn3c(=O)sn(CCCI)c3=O)cc1)=C\CC[C@@]1(C)O[C@@H]21
active: K-562 leukemia 4.22% | MALME-3M melanoma -75.5% | RXF 393 renal -5.91% | M14 melanoma -42%
inactive: DU-145 prostate 13% | MDA-MB-231 breast 10.9% | SF-268 CNS 75% | SF-295 CNS 99.3% | SF-539 CNS 40% | UACC-257 melanoma 28.8%

CN(C)C(=O)c1cc2cnc(Nc3ccc(-c4csc5c(=S)cc(N6CCOCC6)oc45)cc3)nc2n1C1CCCC1
inactive: DU-145 prostate 16.9% | K-562 leukemia 10% | MALME-3M melanoma 17.8% | MDA-MB-231 breast 10.2% | SF-268 CNS 11.1%
active: RXF 393 renal -53.9% | SF-295 CNS 1.23% | SF-539 CNS -24.5% | UACC-257 melanoma 4.13% | M14 melanoma 7.51%

COc1ccccc1/C=C1\COc2ccc(O)c(O)c2C1=O
inactive: MDA-MB-231 breast 17.4% | RXF 393 renal 36.6% | SF-268 CNS 32% | SF-295 CNS 90.8% | UACC-257 melanoma 33.6% | M14 melanoma 29%
active: DU-145 prostate 5.75% | K-562 leukemia 2.89% | MALME-3M melanoma 6.18% | SF-539 CNS -23.5%

Cc1c(C(=O)OCCCCOC(=O)c2c(C)n(C)c3scc[n+]23)[n+]2ccsc2n1C
inactive: DU-145 prostate 107% | K-562 leukemia 92% | MALME-3M melanoma 105% | MDA-MB-231 breast 97.9% | RXF 393 renal 103% | SF-268 CNS 108% | SF-295 CNS 93.2% | SF-539 CNS 105% | UACC-257 melanoma 96.5% | M14 melanoma 110%

CN(C)CCCn1c2nc(=O)[nH]c(=O)c-2nc2cc(Cl)c(Cl)cc21
inactive: DU-145 prostate 115% | K-562 leukemia 47.9% | MALME-3M melanoma 106% | MDA-MB-231 breast 98.6% | RXF 393 renal 111% | SF-268 CNS 108% | SF-295 CNS 99.3% | SF-539 CNS 105% | UACC-257 melanoma 41.7% | M14 melanoma 51.1%

COc1ccc(/C=N/NC(=O)CN2CCN(c3cc4c(cc3F)c(=O)c(C(=O)O)cn4C3CC3)CC2)cc1O
inactive: DU-145 prostate 102% | K-562 leukemia 86.2% | MALME-3M melanoma 109% | MDA-MB-231 breast 92.8% | RXF 393 renal 103% | SF-268 CNS 87.7% | SF-295 CNS 104% | SF-539 CNS 101% | UACC-257 melanoma 89.5% | M14 melanoma 101%

COc1ccc(C(=O)N/N=C/c2ccc(O)cc2O)cc1Nc1ccnc(C(F)(F)F)c1
active: MALME-3M melanoma 9.52% | M14 melanoma 2.43%
inactive: DU-145 prostate 48.1% | K-562 leukemia 26.6% | MDA-MB-231 breast 51.6% | RXF 393 renal 49% | SF-268 CNS 49.9% | SF-295 CNS 22.7% | SF-539 CNS 10.3% | UACC-257 melanoma 33.1%

CCOc1ccccc1NC(=O)c1cc2ccccc2cc1O
inactive: DU-145 prostate 78.5% | K-562 leukemia 22.8% | MALME-3M melanoma 49.8% | MDA-MB-231 breast 54.9% | RXF 393 renal 63.2% | SF-268 CNS 80.6% | SF-295 CNS 106% | SF-539 CNS 84.6% | UACC-257 melanoma 54.2% | M14 melanoma 64.6%

Cc1ccc(-c2nc(SCC(=O)c3ccc(C#N)cc3)[nH]c(=O)c2C#N)cc1
inactive: DU-145 prostate 102% | K-562 leukemia 96.3% | MALME-3M melanoma 99.2% | MDA-MB-231 breast 100% | RXF 393 renal 117% | SF-268 CNS 96% | SF-295 CNS 103% | SF-539 CNS 92.2% | UACC-257 melanoma 100% | M14 melanoma 96.7%

N=C(N)c1ccc(-c2ccc(-c3ccc(Cl)c(Cl)c3)s2)cc1
inactive: MALME-3M melanoma 78.7% | RXF 393 renal 77.9% | SF-268 CNS 56.2% | SF-295 CNS 35.5% | SF-539 CNS 52.7% | UACC-257 melanoma 96.6% | M14 melanoma 38.1%
active: DU-145 prostate -88.9% | K-562 leukemia -11.6% | MDA-MB-231 breast -20.2%

COC(=O)c1c2c(c(C)[n+]([O-])c1C)C(=O)C(NCCN1CCOCC1)=CC2=O
inactive: DU-145 prostate 84.3% | K-562 leukemia 75.6% | MDA-MB-231 breast 70.8% | RXF 393 renal 96.3% | SF-268 CNS 79.3% | SF-295 CNS 82.7% | SF-539 CNS 89.5% | UACC-257 melanoma 48.4% | M14 melanoma 62.9%
active: MALME-3M melanoma -13.2%

COC1=CC(=O)C(OC)=C(O)C1=O
inactive: DU-145 prostate 109% | K-562 leukemia 103% | MALME-3M melanoma 97.7% | MDA-MB-231 breast 100% | RXF 393 renal 104% | SF-268 CNS 107% | SF-295 CNS 102% | SF-539 CNS 92.4% | UACC-257 melanoma 97.4% | M14 melanoma 97.2%

O=c1cc(N/N=C/c2ccc(F)cc2)c2cc(Cl)ccc2[nH]1
inactive: DU-145 prostate 102% | MALME-3M melanoma 98.4% | MDA-MB-231 breast 94.4% | RXF 393 renal 113% | SF-268 CNS 106% | SF-295 CNS 100% | SF-539 CNS 104% | UACC-257 melanoma 85.8% | M14 melanoma 81.2%
active: K-562 leukemia 2.38%

O=C1/C(=C/c2ccc(-c3cccc(C(F)(F)F)c3)o2)SC(=S)N1CCc1ccc(O)cc1
inactive: DU-145 prostate 12.8% | K-562 leukemia 20.6% | MALME-3M melanoma 71.6% | MDA-MB-231 breast 90.5% | RXF 393 renal 82.2% | SF-268 CNS 56.8% | SF-295 CNS 96.6% | SF-539 CNS 76.2% | UACC-257 melanoma 95% | M14 melanoma 57.5%

CCN(CC)CCOc1ccc(/C(=C(\Cl)c2ccccc2)c2ccccc2)cc1
-2.92% (active) and 28% (inactive): K-562 leukemia
-57.9% (active) and 45.8% (inactive): UACC-257 melanoma
-5.76% (active) and 29.9% (inactive): SF-539 CNS
active: MALME-3M melanoma -18.7% | RXF 393 renal -58.3% and -26.6% | SF-295 CNS -23.1%
-36.2% (active) and 43.3% (inactive): M14 melanoma
inactive: DU-145 prostate 74.6% and 103% | SF-268 CNS 62.8% and 103%
1.62% (active) and 26.1% (inactive): MDA-MB-231 breast

C[C@@H]1O[C@@H](O[C@H]2[C@@H](OC(=O)[C@]34CCC(C)(C)C[C@H]3C3=CC[C@@H]5[C@@]6(C)C[C@H](O)[C@H](O[C@@H]7O[C@H](CO)[C@@H](O)[C@H](O)[C@H]7O)[C@@](C)(CO)[C@@H]6CC[C@@]5(C)[C@]3(C)C[C@H]4O)OC[C@@H](O)[C@@H]2O)[C@H](O)[C@H](O[C@@H]2OC[C@@H](O)[C@H](O[C@@H]3OC[C@](O)(CO)[C@H]3O[C@@H]3OC[C@@H](O)[C@H](O)[C@H]3O)[C@H]2O)[C@H]1O[C@@H]1OC[C@](O)(CO)[C@H]1O
inactive: DU-145 prostate 78.5% | K-562 leukemia 58.2% | MALME-3M melanoma 89.9% | MDA-MB-231 breast 74.1% | RXF 393 renal 70.7% | SF-268 CNS 85.7% | SF-295 CNS 62.3% | SF-539 CNS 85.5% | UACC-257 melanoma 56.2% | M14 melanoma 75.9%
